Experimental findings from the supplement of paper PMC8699584 are described below.

Structures are written as SMILES. Where “and” joins values, the source holds several entries; their conditions need not be identical. Equal entries are not always repeated. Structures can show the parent of a compound that is named as a salt. ± gives the standard deviation of the averaged measurements.

One assay deals with Molm13. Kind of assay: cell viability relative to DMSO control (bortezomib = 0%); higher = less growth inhibition. Particulars: 10 nM; 72 h. Put shortly: (§1)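 Cell viability was assessed by CellTiter-Glo luminescence. Acute myeloid leukemia cells were seeded at 1000 cells per well in 50 µL on a 384-well library of 679 compounds at a single 10 nM dose for 72 h. Per-plate linear regression set DMSO-treated cells at 100% and positive-control-treated cells at 0%.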

In a further assay the test system is Mv4-11. Described as above. Particulars: 10 nM; 72 h. The method, boiled down: as §1

In the case of `C[C@@H]1CCN(C(=O)CC#N)C[C@@H]1N(C)c1ncnc2[nH]ccc12`, the cell viability was 109% and 101% in the assay on Molm13; 99.7% and 105% with Mv4-11.

Take `Nc1nccc(-c2c(-c3ccc(F)cc3)ncn2C2CCCCC2)n1`: the results for the cell viability in the assay on Molm13 and in the assay with Mv4-11 were 96.6 ± 18% and 114.4 ± 0.84%, respectively.

As for `COc1ccc(-n2c(SCC#N)nc3sc4c(c3c2=O)CCCC4)cc1` [Necrostatin-5], the cell viability in the assay on Molm13 is 102 ± 3.9%; with Mv4-11, 103 ± 3%.

As for `Cc1ccc(NC(=O)c2ccc(CN3CCN(C)CC3)cc2)cc1Nc1nc(-c2cccnc2)cs1` [Masitinib (AB1010)], the cell viability in the assay on Molm13 was determined as 98.2 ± 12%; with Mv4-11, 116 ± 26%.

For `CC1(C)C=Cc2c(ccc3c2OC[C@@H](c2ccc(O)cc2O)C3)O1` [Glabridin], the cell viability in the assay with Molm13 came out at 100 ± 12%; with Mv4-11 it was 99 ± 1.6%.

`Cn1cc(-c2ccc3nnc(Sc4ccc5ncccc5c4)n3n2)cn1`: the results for the cell viability in the assay on Molm13 and in the assay on Mv4-11 were 127 ± 6.4% and 104 ± 4.2%, respectively.

Take `CC[C@H](Nc1ncnc2[nH]cnc12)c1nc2cccc(F)c2c(=O)n1-c1ccccc1` [CAL-101 (Idelalisib, GS-1101)]: the cell viability in the assay on Molm13 was found to be 93.7 ± 22%; in the assay on Mv4-11 it was 105 ± 6.2%.

Regarding `Oc1cccc(-c2nc(N3CCOCC3)c3oc4ncccc4c3n2)c1`, the cell viability with Molm13 is 94.1 ± 2.2%; with Mv4-11, 104 ± 8.7%.

In the case of `COc1cc2ncnc(Nc3cccc(Cl)c3F)c2cc1OC(=O)N1CCN(C)C[C@H]1C`, the results for the cell viability in the assay with Molm13 and with Mv4-11 were 110 ± 8.6% and 99.9 ± 8.6%, respectively.

As to `COc1cc(OC2CCN(C)CC2)ccc1Nc1ncc2c(n1)n(C1CCCC1)c(=O)n2C`, the cell viability in the assay with Molm13 was 107 ± 7.8%; in the assay with Mv4-11, 104.1 ± 0.45%.

With `CCNc1nc(Nc2cc(F)c(C(=O)N3CCOCC3)cc2OC)ncc1C(F)(F)F`, the cell viability with Molm13 is 105.79 ± 0.065%; in the assay on Mv4-11, 102.3 ± 0.71%.

As to `COc1cc2nccc(Oc3ccc(NC(=O)C4(C(=O)Nc5ccc(F)cc5)CC4)cc3)c2cc1OC`, the cell viability in the assay on Molm13 is 29.6 ± 16%; with Mv4-11, 44.5 ± 3.8%.

Regarding `CNc1nc(-c2ccc3c(N)n[nH]c3c2)cc(N2C[C@@H](C(=O)NC3CCCCC3)CC[C@H]2C)n1`, the cell viability with Molm13 came out at 112 ± 2.6%; in the assay with Mv4-11, 99.15 ± 0.68%.

With `COc1cc(-c2cc(-c3cccc(O)c3)cnc2N)cc(OC)c1OC`, the cell viability in the assay with Molm13 stood at 99.8 ± 14%; in the assay with Mv4-11 it was 106 ± 6.8%.

Take `CNS(=O)(=O)c1ccccc1Nc1nc(Nc2ccc(N3CCN(C)CC3)cc2OC)ncc1Cl` [ALK inhibitor 2]: the cell viability with Molm13 came out at 98.9 ± 20%; in the assay with Mv4-11 it was 104 ± 16%.

With `COc1cc(OC)c(/C=C/S(=O)(=O)Cc2ccc(OC)c(NCC(=O)O)c2)c(OC)c1`, the cell viability in the assay with Molm13 came to 99.3 ± 23%; in the assay with Mv4-11, 124 ± 8.1%.

As for `CNC(=O)c1ccc(Nc2ncc(C(F)(F)F)c(NCc3nccnc3N(C)S(C)(=O)=O)n2)cc1`, the figures for the cell viability in the assay on Molm13 and in the assay with Mv4-11 were 90.2 ± 16% and 99.5 ± 3.4%, respectively.

Consider `Cc1cn(-c2cc(NC(=O)c3ccc(C)c(Nc4nccc(-c5cccnc5)n4)c3)cc(C(F)(F)F)c2)cn1` [Nilotinib], for which the cell viability was found to be 124 ± 9.8% in the assay with Molm13 and 108 ± 16% in the assay with Mv4-11.

As to `Cc1cn(-c2cc(NC(=O)c3ccc(C)c(Nc4nccc(-c5cnccn5)n4)c3)cc(C(F)(F)F)c2)cn1` [Radotinib], the cell viability is 100 ± 2.6% with Molm13 and 107 ± 13% with Mv4-11.

As for `O=c1cc(N2CCOCC2)oc2c(-c3cccc4c3sc3ccccc34)cccc12`, the cell viability turned out to be 108 ± 5.3% with Molm13 and 108 ± 8.2% in the assay with Mv4-11.

`Cc1ncc(CCCN(C)C)cc1Nc1ncc2c(n1)-c1ccc(C(F)(F)F)cc1NC(=S)C2`: the results for the cell viability in the assay with Molm13 and in the assay with Mv4-11 were 100 ± 2.9% and 108 ± 7.1%, respectively.

In the case of `O=C(NCCO)c1cccc(-c2cc(Nc3ccc(OC(F)(F)F)cc3)ncn2)c1`, the cell viability in the assay on Molm13 is 98.72 ± 0.31%; with Mv4-11, 107 ± 3.3%.

Consider `CNC(=O)c1cc(Oc2ccc(NC(=O)Nc3ccc(Cl)c(C(F)(F)F)c3)c(F)c2)ccn1` [Regorafenib (BAY 73-4506)], for which the cell viability with Molm13 was 101 ± 7.3%; with Mv4-11, 110.3 ± 0.69%.

For the molecule `Cc1c(NC(=O)c2ccc(C(C)(C)C)cc2)cccc1-c1cn(C)c(=O)c(Nc2ccc(C(=O)N3CCOCC3)cc2)n1`, the cell viability in the assay on Molm13 is 106 ± 13%; with Mv4-11, 115 ± 8.8%.

For `O=C(NCc1ccccc1)c1csc(Nc2ccncn2)n1` [Thiazovivin], the cell viability came to 115 ± 7.6% in the assay with Molm13 and 113 ± 3.7% in the assay on Mv4-11.

In the case of `CN1CCN(CCCNc2ncc(Cl)c(-c3cc4c(C(=O)NC5CC5)cccc4s3)n2)CC1`, the cell viability worked out at 110 ± 3.6% in the assay on Molm13 and 109 ± 13% with Mv4-11.

For `CCC[C@H](NC(=O)/C(C#N)=C/c1cccc(Br)n1)c1ccccc1`, the cell viability with Molm13 worked out at 132 ± 32%; with Mv4-11, 115 ± 11%.

As to `O=C1NC(=O)/C(=C/c2ccc3nccnc3c2)S1`, the figures for the cell viability in the assay with Molm13 and in the assay on Mv4-11 were 102 ± 17% and 113 ± 4.8%, respectively.

Turning to `O=C(NOCC1CC1)c1ccc(F)c(F)c1Nc1ccc(I)cc1Cl`, the cell viability worked out at 105 ± 1.4% in the assay on Molm13 and 95.7 ± 9.2% with Mv4-11.

`CNC(=O)c1ccc(C)c(-n2c(C)cc(OCc3ccc(F)cc3F)c(Br)c2=O)c1`: the cell viability in the assay on Molm13 was 97.9 ± 3.1%; in the assay with Mv4-11, 110 ± 1.8%.

As for `CO[C@@H]1[C@H](N(C)C(=O)c2ccccc2)C[C@H]2O[C@]1(C)n1c3ccccc3c3c4c(c5c6ccccc6n2c5c31)C(=O)NC4`, the cell viability with Molm13 stood at 76.2 ± 3%; in the assay on Mv4-11, 87.82 ± 0.66%.

For the molecule `CC(CCc1ccccn1)(CCc1ccccn1)C(=O)c1ccccc1`, the cell viability in the assay on Molm13 was determined as 112 ± 14%; in the assay with Mv4-11, 109 ± 12%.

With `O=[N+]([O-])c1ccc(-c2nc(-c3ccc(F)cc3)c(-c3ccncc3)[nH]2)cc1`, the cell viability in the assay with Molm13 is 99.9 ± 5.5%; in the assay with Mv4-11, 101 ± 5.5%.

Turning to `CC(C)c1ccc2c(c1)CC[C@@H]1[C@@](C)(CN)CCC[C@@]21C` [Leelamine (hydrochloride)], the cell viability in the assay with Molm13 was determined as 101.6 ± 0.018%; in the assay with Mv4-11 it was 96.46 ± 0.32%.

Regarding `COc1cc(Nc2ncc3c(n2)-c2ccc(Cl)cc2C(c2c(F)cccc2OC)=NC3)ccc1C(=O)O` [MLN8237(Alisertib)], the figures for the cell viability with Molm13 and in the assay on Mv4-11 were 99.5 ± 6.3% and 114 ± 4.2%, respectively.

Take `S=C(NCc1ccc2c(c1)OCO2)N1CCN(c2ncnc3c2oc2ccccc23)CC1` [Amuvatinib(MP470)]: the cell viability in the assay with Molm13 is 101 ± 10%; in the assay on Mv4-11, 103 ± 15%.
